# ± gives the standard deviation.
# Assays:
# [1] = tested on: MILI (PIWIL2) piRISC loaded with piRNA #1 (26 nt); assay: pre-steady-state target cleavage rate (min^-1); guide: piRNA #1 5'p-UGAGGUAGUAGGUUGUAUAGUAUCCA; higher = faster piRNA-guided slicing of the target; conditions: auxiliary factor: 500 nM mouse GTSF1
# Procedure, shortened: (§1)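 The pre-steady-state cleavage rate was obtained by Cleave-'n-Seq with a burst-and-steady-state fit. A transcribed, DNA-blocked target RNA library (0.1 nM) was mixed with 1 nM active affinity-purified piRISC carrying one synthetic guide, with or without 500 nM GTSF1 partner protein, in HEPES–potassium acetate buffer at 33 °C for 0–8 or 0–960 min. Uncleaved targets were sequenced and normalised to depth and to weakly complementary targets, with three trials pooled and k3 capped at 0.0001 min^-1.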
# [2] = tested on: EfPiwi piRISC loaded with piRNA #1 (26 nt); assay: pre-steady-state target cleavage rate (min^-1); auxiliary factor: 500 nM Ephydatia muelleri Gtsf1; guide: piRNA #1 5'p-UGAGGUAGUAGGUUGUAUAGUAUCCA; MIWI and MILI are mouse PIWI proteins and EfPiwi is from a freshwater sponge; tags in brackets are library labels; higher = faster piRNA-guided slicing of the target
# Procedure, shortened: as §1
Sequence,pre-steady-state target cleavage rate [1],pre-steady-state target cleavage rate [2]
GGAGACCAUUCUAUACAACCUUCUACCUCA,0.0122 ± 0.0038,0.00336 ± 0.0032
GGAGAGGAUACUAUACAACCAACUACGUCA,0.00609 ± 0.0018,0.00338 ± 0.0016
GGAGAGGAGACUAUACAACCUACUACCUCA,0.25 ± 0.052,0.0151 ± 0.0058
GGAGACGAUACAUUACAACCUACUACCUCA,0.173 ± 0.015,0.00848 ± 0.0035
GGAGACCUUACUACUACAACCUACUACCUCA,0.107 ± 0.011,0.00852 ± 0.0036
GGAGACCAUACUAUACAACCUACUAUCUCA,0.136 ± 0.013,0.00899 ± 0.0033
GGAGACCUUACUUUACAUCCUACUACCUCA,0.26 ± 0.022,0.00417 ± 0.0035
GGAGACCAUACUAUACAACCUAACUACCUCA,0.0248 ± 0.0049,0.00707 ± 0.0033
GGAGACCUUUCUAUACAACCUAGUACCUCA,0.0267 ± 0.0078,0.00465 ± 0.0038
GGAGACGAUUGAAUACAACCUACUACCUCA,0.00898 ± 0.0022,0.00528 ± 0.0043
GGAGACGAUACUAUACAAGCUACUACGUCA,0.205 ± 0.032,0.00352 ± 0.0014

# — the supplement of paper PMC10338343
